# Test results from PubChem BioAssay AID1259422 (The Scripps Research Institute Molecular Screening Center, 2018).
# Hit rate of the full screen: of about 640,000 compounds, about 9,300 (1.5%) were called active. What follows is part of a selection rich in actives, with near analogues and random picks from the rest. Unmarked numbers belong to inactive results. No stated cut-off is given here; in the data, active means inhibition above about 32%; inactive means the rest.
# Experiment: TEAD-YAP interaction inhibition, primary screen, TEAD-YAP interaction inhibitor project, luminescence, HEK-TIYL cells (AID 1259422);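 further: 0% = median of test compound wells and 100% = reference inhibitor wells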
# Details: TEAD-Gal4/YAP UAS-luciferase luminescence, at 9.12 µM, hits give high values
row,SMILES,inhibition
1,c1ccc(-n2cnc(-c3ccnc(Nc4ccc(N5CCOCC5)cc4)c3)n2)cc1,-7.29%
2,COC(=O)C1=C(C)OC(N)=C(C#N)C1c1ccc(OCc2ccccc2)cc1 (stereo not drawn),-17.6%
3,O=C(c1ccccc1Cl)N1CCCCC1,2.65%
4,O=C(Nc1ccc(Oc2ccccc2)cc1)c1ccc(F)c(S(=O)(=O)N2CCc3ccccc3C2)c1,-0.62%
5,CC1=C(C(=O)OCc2ccccc2)C(c2cccc([N+](=O)[O-])c2)C2=C(CC(c3cccs3)CC2=O)N1 (stereo not drawn),58.1% (active)
6,COc1ccc(CSc2n[nH]c(C)n2)cc1Cl,44.5% (active)
7,O=C(Nc1ccc([N+](=O)[O-])cc1Cl)c1ccccc1Br,12.3%
8,Cc1cc(Cl)ccc1NC(=O)COc1ccc([N+](=O)[O-])cc1,-9.13%
9,COc1ccccc1CN1CCC2(CCC(CNC(=O)C(C)C)O2)CC1 (stereo not drawn),-13.5%
10,CCOc1ccc(/C=C(\C#N)c2nc3ccccc3c(=O)[nH]2)cc1OC,-0.7%
11,Nc1nonc1-c1nc2ccccc2n1CC(=O)Nc1cccc(F)c1,40.7% (active)
12,Cc1cc2nc(-c3ccc(NC(=O)c4cc5ccccc5o4)cc3)oc2cc1C,-23.6%
13,CCOC(=O)c1[nH]ncc1CN1CCCC(N(C)CCc2ccccc2)C1 (stereo not drawn),-7.42%
14,CN(C)c1ccc(/C=N/Nc2nc(-c3ccccc3)cs2)cc1,-3.84%
15,CCOC(=O)c1c(-c2cccc3ccccc23)csc1NC(=O)/C=C/C(=O)O,33.5% (active)
16,COc1ccc(-c2cc(C(=O)NC3CCCC(C)C3C)c3ccccc3n2)cc1 (stereo not drawn),1.88%
17,CCOC(=O)c1cnn(-c2nc3ccccc3s2)c1CNC(C)c1ccco1 (stereo not drawn),-20.8%
18,CCOC(=O)c1c(NC(=O)c2cc(OC)c(OC)c(OC)c2)sc(C(=O)N2CCCC2)c1C,-7.23%
19,COC(=O)c1nnn(CC(=O)Nc2ccc3c(c2)OCCO3)c1C(=O)OC,9.22%
20,CN1N=C(C(F)(F)F)/C(=N/OC(=O)c2ccc(Cl)cc2Cl)C1=O,6.23%

row,SMILES,inhibition
1,O=C(NCCc1ccc(O)cc1)c1csc(Nc2ccc3ncccc3c2)n1,-1.97%
2,CC(Oc1ccccc1)c1nc(-c2ccccn2)no1 (stereo not drawn),-32.3%
3,O=C1NC(=S)S/C1=C/c1ccc(-c2ccc3c(c2)COC3=O)o1,-7.22%
4,N#C/C(=C/c1ccccc1F)C(=O)NCCc1c[nH]c2ccccc12,12.4%
5,COC(=O)c1c(C)oc2ccc(NS(=O)(=O)c3cccc4cccnc34)cc12,28.9%
6,COc1ccc(-c2nc3sc(-c4ccc(OC)cc4)nc3s2)cc1,-1.58%
7,Cc1csc(=Nc2ccccc2)n1C1CCCC1,-5.23%
8,COc1ccccc1Nc1nc(-c2ccc(Cl)cc2)cs1,-12%
9,CN(C)c1cc(F)cc(-c2ccnc(Nc3ccc(-n4cnc(N5CCOCC5)n4)cc3)n2)c1,-6.66%
10,Cc1cccc(C(=O)Nc2sc3c(c2C(=O)Nc2ccccn2)CCCC3)c1,-4.61%
11,Cc1cccc(-n2c(SCC(=O)NNC(=O)c3ccco3)nnc2-c2cccnc2)c1C,-0.49%
12,CN1CCN(c2ncn(-c3ccc(Nc4nccc(-c5ccc(NS(C)(=O)=O)cc5)n4)cc3)n2)CC1,-0.18%
13,Cc1ccc(Nc2nnc(-c3ccc(C(=O)N(C)C)cc3)c3ccccc23)cc1,-11.2%
14,c1ccc2c(Nc3nc(NCCN4CCOCC4)c4ncn(-c5ccsc5)c4n3)nccc2c1,19.8%
15,Cc1cccc(C(=O)Nc2ncc3c(n2)CC(C)(C)CC3=O)c1,-0.47%
16,COc1ccc(CNc2c(-c3ccccc3O)nc3cnccn23)cc1,67.4% (active)
17,CCc1ccc(NC(=O)C2CCN(S(=O)(=O)c3ccc4c(c3)CCC(=O)N4)CC2)cc1,-10.1%
18,COc1ccc(OC(C)C(=O)Nc2ccc(C(=O)OC(C)C)cc2)cc1 (stereo not drawn),11.3%
19,CC(=O)N(Cc1cccnc1)Cc1cc2cc(C)c(C)cc2nc1Cl,6.62%
20,CC(=O)Nc1ccc2nc(NC(=O)c3ccc(S(=O)(=O)N4CCCCC4)cc3)sc2c1,1.92%

row,SMILES,inhibition
1,O=C1C2CC=CCC2C(=O)N1c1ccc(N2C(=O)C3CC=CCC3C2=O)c(Cl)c1 (stereo not drawn),9.86%
2,CCn1nc(C)c(CN2CCOc3ccc(C(O)c4cccnc4)cc3C2)c1C (stereo not drawn),36.6% (active)
3,COCC1=C(C(=O)OC)C(c2ccc(Cl)cc2Cl)n2ncnc2N1 (stereo not drawn),-3.21%
4,CCC(CO)Nc1ccc2ncc(-c3cccc(F)c3)n2n1 (stereo not drawn),5.85%
5,Cc1noc(C)c1-c1nc(NC2CC2)c2ncn(-c3ccsc3)c2n1,41.4% (active)
6,c1ccc(OCCn2ncc3c(N4CCCC4)ncnc32)cc1,81% (active)
7,CCN(CC)C(=O)c1cc2cc3ccc(OC)cc3nc2o1,58% (active)
8,COc1ccccc1N=c1scc(-c2ccccc2)n1CCO,1.29%
9,Cn1ncc(I)c1C(=O)N1CCc2ccccc2C1,-9.15%
10,COc1ccccc1C1C(C(=O)N2CCCCC2)=C(C)Nc2nc3ccccc3n21 (stereo not drawn),1.41%
11,CN1CCN(c2ccc(-c3cc(NCCOc4ccccc4)nc(N)n3)cc2)CC1,23.1%
12,O=C1NC2(CCN(C(=O)c3cccc4cccnc34)CC2)Nc2ccc(Cl)cc21,77.2% (active)
13,NC(=O)c1cc(NC(=O)C(F)(F)F)cc(C(N)=O)c1,-9.16%
14,O=C(O)c1cc(N=Cc2cc(Br)cc(Cl)c2O)ccc1O,-2.5%
15,Cc1ccc(N2CCN(c3ncnc4c3cnn4-c3ccccc3)CC2C)cc1 (stereo not drawn),9.96%
16,CCCn1c(-c2ccc(S(=O)(=O)N(C)C)cc2)csc1=Nc1ccccc1,35.3% (active)
17,COc1ccc(C(=O)N/N=C(\C)CC(=O)Nc2ccccc2)c(OC)c1,-36.2%
18,CCOC(=O)c1c(NC(=O)c2ccccc2)sc(C(=O)Nc2ccccc2OC)c1C,0.4%
